Assay results: PubChem BioAssay (NCI)
This is part of a sample that, as a whole, favours compounds with a hit. Of some 83,000 tested, about 20% had one in any assay.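 Interpretation: 100, growth as untreated; towards 0, rising growth inhibition; 0, no net growth; 0 to -100, cell death. Compounds scoring below 10 were considered active.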 A number with no mark means an inactive call. Active and inactive are the calls of the source.

Key:
Experiment in all cases: NCI-60 one-dose screen, 48 h (100 = growth as untreated, 0 = no growth, -100 = all killed)
Conditions in all cases: 10 µM
SK-MEL-2 melanoma = tested on: SK-MEL-2 melanoma
SN12C renal = tested on: SN12C renal
UO-31 renal = tested on: UO-31 renal
TK-10 renal = tested on: TK-10 renal
ACHN renal = tested on: ACHN renal
CAKI-1 renal = tested on: CAKI-1 renal
A498 renal = tested on: A498 renal
CCRF-CEM leukemia = tested on: CCRF-CEM leukemia
MOLT-4 leukemia = tested on: MOLT-4 leukemia
RPMI-8226 leukemia = tested on: RPMI-8226 leukemia
OVCAR-5 ovarian = tested on: OVCAR-5 ovarian
OVCAR-4 ovarian = tested on: OVCAR-4 ovarian
SK-OV-3 ovarian = tested on: SK-OV-3 ovarian
IGROV1 ovarian = tested on: IGROV1 ovarian
OVCAR-3 ovarian = tested on: OVCAR-3 ovarian
HS 578T breast = tested on: HS 578T breast
NCI/ADR-RES ovarian = tested on: NCI/ADR-RES ovarian
SR leukemia = tested on: SR leukemia
OVCAR-8 ovarian = tested on: OVCAR-8 ovarian

Structure (SMILES) | growth (SK-MEL-2 melanoma) | growth (SN12C renal) | growth (UO-31 renal) | growth (TK-10 renal) | growth (ACHN renal) | growth (CAKI-1 renal) | growth (A498 renal) | growth (CCRF-CEM leukemia) | growth (MOLT-4 leukemia) | growth (RPMI-8226 leukemia) | growth (OVCAR-5 ovarian) | growth (OVCAR-4 ovarian) | growth (SK-OV-3 ovarian) | growth (IGROV1 ovarian) | growth (OVCAR-3 ovarian) | growth (HS 578T breast) | growth (NCI/ADR-RES ovarian) | growth (SR leukemia) | growth (OVCAR-8 ovarian)
CC(C)OP(=O)(O)c1ncc(-c2ccc(C(F)(F)F)cc2)c(NC2CCCCCC2)n1 | 65.4% | 54.4% | 60.2% | 67% | 34.6% | 87% | 89.5% | 48.6% | 80.4% | 8.81% (active) | 84.6% | 52% | 85.2% | 62.4% | 12.1% | 81.7% | 97.5% |  | 
COc1ccc(N2CCN(c3nc(-c4ccccc4)c(C#N)c(=O)[nH]3)CC2)cc1 | 120% | 96.7% | 71.4% | 115% |  | 98.6% | 87.9% | 80.1% | 93.5% | 91.3% | 105% | 102% | 96.6% | 101% | 103% | 112% | 98.9% | 89.7% | 102%
CCN(CC)CCCOC(=O)Nc1ccccc1Cl | 101% | 102% | 91.7% | 98.9% |  | 104% | 97.7% | 88.4% | 98% | 97.3% | 110% | 115% | 111% | 123% | 124% | 121% | 107% | 101% | 111%
OC(CNC1CCCC1)Cn1c2ccccc2c2ccccc21 (stereo not drawn) | 48.9% | 50.7% | 12.3% | 29.2% | 15.1% | 31.8% | 58% |  | -13.9% (active) | 1.44% (active) | 103% | 36.2% | 59.7% | 30.9% | 36.4% | 63.6% | 15.1% | -32.5% (active) | 24.2%
O=C(OCC1OC(n2cc(C(F)(F)F)c(=O)[nH]c2=O)CC1OC(=O)c1ccc([N+](=O)[O-])cc1)c1ccc([N+](=O)[O-])cc1 (stereo not drawn) | 78% | 43.4% | 50.3% | 86.7% | 16% | 38.6% | 60.6% |  | 77.4% | 71.9% | 82.9% | 88.2% | 63.1% | 82.3% | 74.1% | 88.5% | 88.7% |  | 66.8%
Cc1nc(N)sc1Sc1nc2ccc(Cl)cc2c(=O)n1-c1ccc(Oc2ccccc2)cc1 | 96.9% | 73.9% | 61.8% | 89% | 78.5% | 73.5% | 39.9% | 41.5% | 44.3% | 68.1% | 87.9% | 40.9% | 104% | 101% | 91.3% |  | 69.9% |  | 75.2%
CC(C)C(C)C(N)C(=O)O (stereo not drawn) | 101% | 106% | 85.6% | 95.4% | 99% | 99% | 109% | 95.1% | 93% | 99.6% | 114% | 115% | 96% | 101% | 111% | 117% | 107% |  | 105%
Nc1c(CNCc2nnn(Cc3ccccc3)c2N)nnn1Cc1ccccc1 | 103% | 99% | 86.5% | 102% | 99.6% | 101% | 98.4% | 95.4% | 102% | 94.7% | 95.5% | 92.1% | 114% | 102% |  | 99% | 97.2% |  | 99.8%
COc1ccc(C2C=C(c3ccc(Cl)c(Cl)c3)N=C3SC(C)=CN32)cc1OC (stereo not drawn) | 79.2% | 70.6% | 60.7% | 74.1% |  | 61.7% | 105% | 58.5% | 48.8% | 38.4% | 97.1% | 72.9% | 109% | 72.2% | 60.9% | 90.8% | 79.4% | 61.9% | 68.7%
